This is a sample that favours compounds with a hit; in the whole collection about 7.3% have one here.
FMDV antiviral – blocks foot and mouth disease virus. FMDV antiviral cell-based qHTS. Potency, µM (series often up to 57.9 µM), actives largely listed as inhibitors. hit rate 1.2% among 410,000. AID 1159524; calls by dose curve; tested in HEK293T cells; further: read-out not given here; nearly all actives have a fitted effect of over 45% in size
HCMV inh – blocks human cytomegalovirus replication. activity change, negative = inhibition, % at 57.5 µM. hit rate 4.5% among 410,000. HFF cells, HCMV-luciferase reporter, 72 h; hits give low values; in the data active means activity change below about -60%; inconclusive means no clear call, values can overlap the other calls; inactive means above about -39%
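After 16 h attachment at 37C, HFF cells received test compound and HCMV-luciferase (1 PFU/cell); reporter luminescence read 72 h later, data normalized against buffer-only and known inhibitor Salinomycin.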
HCV inh – blocks hepatitis C virus; AID 651820; hit rate 3.4% among 340,000; Huh7.5.1 HCVcc-Cre infection, luciferase reporter, 44 h; Potency, µM (doses to about 41.8 µM), hits mostly inhibitors; active means well fitted inhibition curve with a large enough effect; inconclusive means small, poorly fitted or top-dose-only effect, or another doubt; inactive means no such curve, though single readings can be large or run the other way
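Infectious HCVcc-Cre (~0.5 moi) was added to cells just after compound, with cells seeded 4 h earlier at 1,000 per well. Luciferase activity after 44 h culture reported infection; substrate was incubated 15 min at room temperature before reading.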
Vaccinia Venus – inhibitors of vaccinia virus (Venus reporter) | Vaccinia virus Venus reporter expression, fluorescence | hit rate 0.46% among 330,000 | Potency, µM (doses to about 36.5 µM), most hits filed as inhibitors; calls by dose curve; tested in A549 cells; further: nearly all actives have a fitted effect of over 30% in size
Vaccinia mCherry – inhibitors of vaccinia virus infection (mCherry reporter signal); Vaccinia virus mCherry reporter infection, fluorescence; Potency, µM (series often up to 36.5 µM), usual class: inhibitors; hit rate 0.63% among 310,000; AID 720579; calls by dose curve; tested in A549 cells; further: nearly all actives have a fitted effect of over 35% in size
A number is an active result; - = inactive; ? = inconclusive; . = no result shown; [ ] = remark or other dose.

SMILES | FMDV antiviral | HCMV inh | HCV inh | Vaccinia Venus | Vaccinia mCherry
C=CCNC(=S)NNC(=O)COc1ccc2cc(Br)ccc2c1 | - | - | - | - | -
Cc1ccc(S(=O)(=O)N(C)C[C@@H]2Oc3ccc(NS(C)(=O)=O)cc3CC(=O)N([C@H](C)CO)C[C@@H]2C)cc1 | - | - | 2.82µM | - | -
COc1cc(OC)c(OC)cc1CN1CCC(n2cc(C(=O)N3CCCCC3)nn2)CC1 | - | . | . | - | -
COCCn1c(=O)c(-c2cccc(C#N)c2)nc2cnc(OCc3ccccc3)nc21 | - | . | . | . | .
COc1ccc2cc(C(=O)N/N=C/c3sc4ccccc4c3O)ccc2c1 | ? | -98 | ? | - | -
Cc1ccccc1NC(=O)N1CCCN(c2ccc(C#N)cn2)CC1 | - | - | - | - | -
Cc1ccc(-c2nnn(CC(=O)NC3CCN(Cc4ccccc4)CC3)n2)cc1 | - | - | 22µM | . | .
COc1ccc(CNC(=O)CC(C)n2nc(C)cc2C)cc1 (stereo unspecified) | - | - | . | - | -
CC(C)(O)C#Cc1ccc(N2C(c3ccsc3)=Cc3ccc(F)cc3C2c2c[nH]c3ccccc23)cc1 (stereo unspecified) | - | -63 | . | - | -
CC(C)(C)c1ccc(OCC(=O)O)cc1 | - | - | - | . | .
O=S(=O)(c1ccccc1)[C@@]1(c2ccc(Br)cc2)C[C@@H]2ON=C(c3ccccc3)[C@@H]2C1 | - | - | 10µM | - | -
O=C1OC(c2ccccc2)=N/C1=C\C=C\c1ccccc1[N+](=O)[O-] | - | - | - | - | -
CSc1ccccc1C(=O)NCc1nc(-c2cccc(NC(=O)c3ccoc3C)c2)oc1C | 31.6µM | . | . | - | ?
COC(=O)c1cc(NC(=O)c2cc(C(C)(C)C)nn2Cc2ccc(F)cc2)ccc1N1CCOCC1 | ? | - | 10µM | . | .
O=S(=O)(O)Sc1ccccc1 | - | -87 | . | - | -
Cc1cc(C)c2c(CCl)cc(=O)oc2c1 | 28.2µM | -95.2 | - | ? | -
CCOC(=O)N1CCc2c(sc(NCc3ccc(OC)c(OC)c3OC)c2C(=O)Nc2ccc(OC)cc2OC)C1 | ? | -80 | . | - | -
CCN(CC)CCNC(=O)c1ccc(NC(=O)c2cn(-c3ccccc3)nc2-c2cccs2)cc1 | - | -98 | 11µM | . | .
COc1ccc(N(Cc2cccs2)C(=O)COc2cc(C)c(Cl)c(C)c2)cc1 | ? | -99 | . | - | -
Cc1ccc(S(=O)(=O)/N=C(\N)Nc2nc(C)c3cc(C)ccc3n2)cc1 | - | - | ? | . | .
COc1ccc(Nc2nc(-c3ccccc3F)nc3ccccc23)cc1OC | ? | - | 25.1µM | - | -
COc1ccc(Cl)cc1NC(=O)CSC1=Nc2ccccc2C2=NC(CC(=O)NCc3cccs3)C(=O)N12 (stereo unspecified) | - | - | . | - | -
Cc1cc(C(=O)CSc2nc(N)cc(N)n2)c(C)n1C1CC1 | - | - | - | - | -
COc1ccc(CCNC(=O)c2nnn(-c3ccc4c(c3)OCCO4)c2N)cc1OC | 3.5µM | -75 | ? | . | .
C=CC1=C(C)C2=NC1=CC1=NC(=CC3=NC(=CC4=NC(=C2)C(C)=C4CCC(=O)O)C(CCC(=O)O)=C3C)C(C=C)=C1C.[Zn] | - | . | . | . | .
SMILES | FMDV antiviral | HCMV inh | HCV inh | Vaccinia Venus | Vaccinia mCherry
O=C(Cc1ccc(Cl)cc1)NCCc1c[nH]c2ccccc12 | - | - | - | . | .
O=C(Nc1sc2c(c1C(=O)NCc1ccco1)CCCC2)c1cc(=O)c2ccccc2o1 | - | - | . | - | -
Cc1ccc(S(=O)(=O)c2cccc(S(=O)(=O)N3CCCC3)c2)cc1S(=O)(=O)N1CCCC1 | - | - | 15.8µM | . | .
CCCc1cc(=O)oc2cc3oc(C)c(C)c3cc12 | - | - | 22.4µM | - | -
CCn1cnc2sc(C(=O)Oc3cccc(C)c3)c(C)c2c1=O | - | - | 1.4µM | - | -
Fc1ccc(-n2cc(-c3ccccc3)c3c(NC4CCCCC4)ncnc32)cc1 | - | - | . | - | -
O=Cc1ccc(OCCN2CCCC2=O)cc1 | - | - | - | - | -
Cc1ccccc1/C=C/c1cccc[n+]1C | - | ? | 6.3µM | . | .
C=CCNCC(=O)Nc1sc2c(c1C(=O)Nc1ccc(OC)cc1OC)CCC2 | - | - | 10µM | . | .
CCCc1cc(=O)oc2cc3occ(C)c3cc12 | - | - | 2.24µM | . | .
C[C@H](CO)N1C[C@H](C)[C@@H](CN(C)Cc2ccc(C(=O)O)cc2)OCCCC[C@H](C)Oc2ccc(NC(=O)CCC(F)(F)F)cc2C1=O | . | - | . | . | .
COc1cccc(CNC(=O)CN2C(=O)CCn3nc(-c4cn(C)c5ccccc45)cc32)c1OC | - | - | . | - | -
C[C@@H]1CN([C@H](C)CO)C(=O)c2cc(NS(=O)(=O)c3ccc(F)cc3)ccc2O[C@@H]1CN(C)Cc1ccc(Cl)c(Cl)c1 | ? | - | 6.31µM | 10µM | ?
Cc1ccc(C(=O)c2c(C)oc3c2C(=O)C(=O)c2ccccc2-3)cc1 | ? | . | 7.08µM | ? | .
Cc1ccc(O)c(C(CC(=O)NCC2(c3ccccc3)CCCC2)c2ccccc2)c1 (stereo unspecified) | ? | -99 | . | - | -
Cc1cc(OC(C)C(=O)N(Cc2ccco2)Cc2ccco2)cc(C)c1Cl (stereo unspecified) | ? | - | . | - | -
Cc1ccc(C(C#N)c2ccc(C(=O)c3ccc(F)cc3)cc2)cc1 (stereo unspecified) | - | -78 | ? | ? | -[1.46 µM]

Screening data deposited in PubChem by National Center for Advancing Translational Sciences (NCATS).
